The test system of test [1] is Vero E6 infected with SARS-CoV-2. The test can be described thus: morphology score (similarity to uninfected cells); higher = more like uninfected cells. The following applies: 24 h.
Test [2] shares this test system. The test can be described thus: SARS-CoV-2 infection rate relative to infected DMSO; higher = more infection, active = 60 or less. The following applies: 24 h.

Counter-ions that a name gives are not always drawn.

In test [1], `OC[C@H]1O[C@@H](Oc2ccc(O)cc2)[C@H](O)[C@@H](O)[C@@H]1O` [arbutin] (10 µM) returned a morphology score of 0.104. Also, the SARS-CoV-2 infection rate in test [2] is 104% (inactive).
Molecule `CCOC(=O)c1c(O)nc2cccc3c2c1-c1ccccc1C3=O` (10 µM) came in with a morphology score in test [1] of -0.157. The SARS-CoV-2 infection rate in test [2] is 117% (inactive).
The matching figures for `NCC1(CC(=O)O)CCCCC1` [gabapentin] (10 µM): -0.108 and 109% (inactive).
On to `CC(C)=CCC/C(C)=C/CC/C(C)=C/CCC(=O)OC/C=C(\C)CCC=C(C)C` [geranyl-farnesylacetate] (10 µM), for which the morphology score in test [1] is -0.0168. In addition, in test [2], the SARS-CoV-2 infection rate is 99% (inactive).
For `O/N=C/c1cc[n+](COC[n+]2ccc(/C=N/O)cc2)cc1` [obidoxime] (10 µM), in that order: -0.0437 and 108% (inactive).
As to `N[C@@H](CSCCCO)C(=O)O` [fudosteine] (10 µM), in test [1], the morphology score amounted to 0.0399. Also, the SARS-CoV-2 infection rate in test [2] was 104% (inactive).
Consider `O=C(NC1CCNCC1)[C@@H]1CC[C@@H]2CN1C(=O)N2OS(=O)(=O)O` [relebactam] (10 µM), for which, in test [1], the morphology score amounted to 0.0111. The SARS-CoV-2 infection rate in test [2] is 110% (inactive).
Take `NC1CCN(c2cccc(Cl)n2)CC1` (10 µM): the morphology score in test [1] was -0.122. Moreover, the SARS-CoV-2 infection rate in test [2] was 108% (inactive).
In test [1], `Cc1cc2cc3c(C)cc(=O)oc3c(C)c2o1` [trioxsalen] (10 µM) had a morphology score of 0.133. The SARS-CoV-2 infection rate in test [2] is 94% (inactive).
For `Cc1cn2c(N)c(Cl)cc(C(=O)NCC3CCN(CC(C)C)CC3)c2n1` (10 µM), in that order: 0.221 and 103% (inactive).
In turn, `C#Cc1cccc(Nc2ncnc3cc(OCCOC)c(OCCO)cc23)c1` (10 µM) displayed a morphology score in test [1] of -0.0889. The SARS-CoV-2 infection rate in test [2] is 116% (inactive).
The matching figures for `COc1cc(C[C@H]2c3cc(OC)c(OC)cc3CCN2C)c(Oc2cc3c(cc2OC)-c2c(OC)c(OC)cc4c2[C@H](C3)N(C)CC4)cc1OC` [thaliblastine] (10 µM): 0.443 and 30.5% (active).
In test [1], `c1ccc2c(Oc3nc(Nc4ccc(N5CCOCC5)cc4)c4ncn(C5CCCCC5)c4n3)cccc2c1` [purmorphamine] (10 µM) came in with a morphology score of -0.227. Besides, the SARS-CoV-2 infection rate in test [2] was 113% (inactive).
The matching figures for `CN1CCC(=C2c3ccccc3CC(=O)c3sccc32)CC1` [ketotifen] (10 µM): 0.144 and 101% (inactive).
For `COc1cc(NC(=O)c2ccc(-c3ccc(Cl)cc3)o2)cc(OC)c1` (10 µM), in test [1], the morphology score was found to be 0.0298. In test [2], the SARS-CoV-2 infection rate is 112% (inactive).
The matching figures for `OC(CNCC(O)C1CCc2cc(F)ccc2O1)C1CCc2cc(F)ccc2O1` (stereo not drawn) [nebivolol] (10 µM): 0.0502 and 108% (inactive).
For `CNCc1ccc(-c2cc(-c3nc(-c4ccc(S(=O)(=O)C(C)C)cc4)cnc3N)on2)cc1` (0.833333 µM), in that order: 0.565 and 52% (active).
The molecule `CCCCCCCCNC(C)C(O)c1ccc(SC(C)C)cc1` (stereo not drawn) [suloctidil] (10 µM) showed a morphology score in test [1] of 0.834. Further, the SARS-CoV-2 infection rate in test [2] is 21.5% (active).
In test [1], `Cc1ccc(S(=O)(=O)NC(=O)NN2CC3CCCC3C2)cc1` (stereo not drawn) [gliclazide] (10 µM) showed a morphology score of 0.0635. Also, the SARS-CoV-2 infection rate in test [2] was 106% (inactive).
In turn, `CCCC(=O)Nc1cccc(NC(=O)c2ccccc2Br)c1` (10 µM) displayed a morphology score in test [1] of -0.131. Further, in test [2], the SARS-CoV-2 infection rate is 110% (inactive).
The matching figures for `Nc1cccc(-c2cc3c(Oc4cccc(O)c4)ncnc3[nH]2)c1` (0.833333 µM): 0.0833 and 104% (inactive).
`CCSC(=N)N` [EIT-hydrobromide] (10 µM) registered a morphology score in test [1] of -0.0504. Moreover, the SARS-CoV-2 infection rate in test [2] is 102% (inactive).
For `CCCCc1ccc(NS(=O)(=O)c2ccc(F)cc2)cc1` (10 µM), in that order: 0.122 and 102% (inactive).
On to `Nc1ncnc(Nc2ccc(Cl)cc2)n1` [chlorazanil] (10 µM), for which the morphology score in test [1] was 0.133. Also, in test [2], the SARS-CoV-2 infection rate is 106% (inactive).
For `CN(C)CCCn1cc(C2=C(c3c[nH]c4ccccc34)C(=O)NC2=O)c2ccccc21` (0.833333 µM), in that order: -0.0102 and 104% (inactive).
`O=C1OC(c2ccc(O)cc2)(c2ccc(O)cc2)c2ccccc21` [phenolphthalein] (10 µM): the morphology score in test [1] is 0.0414. Moreover, in test [2], the SARS-CoV-2 infection rate was 110% (inactive).
With `Oc1c(I)cc(I)c(O)c1I` [riodoxol] (10 µM), in test [1], the morphology score came to 0.0583. Moreover, in test [2], the SARS-CoV-2 infection rate is 107% (inactive).
The matching figures for `CC(=O)c1c(C)c2cnc(Nc3ccc(N4CCNCC4)cn3)nc2n(C2CCCC2)c1=O` [palbociclib] (10 µM): 0.0925 and 108% (inactive).
For `O=C(CCCCCCC(=O)Nc1cccnc1)NO` [pyroxamide] (0.833333 µM), in that order: 0.0384 and 104% (inactive).
The matching figures for `Nc1nccc2c1ncn2[C@@H]1O[C@H](CO)[C@@H](O)[C@@H]1O` [3-deazaadenosine] (10 µM): 0.123 and 106% (inactive).
Turning to `O=C(O)C[CH2][Ge](=[O])[O][Ge](=[O])[CH2]CC(=O)O` [propagermanium] (10 µM), the morphology score in test [1] turned out to be 0.128. Further, in test [2], the SARS-CoV-2 infection rate is 94% (inactive).
For `Cc1cc(/C=C2\SC(=O)N(c3ccccc3)C2=O)c(C)n1-c1cccnc1` (10 µM), in that order: -0.171 and 102% (inactive).
The matching figures for `CC(C)c1ccc2c(c1)CC[C@H]1[C@](C)(CN)CCC[C@]21C` [lylamine] (0.833333 µM): -0.00872 and 106% (inactive).
The matching figures for `CC(C)OC(=O)C1=CN(C(=O)c2ccc(F)c(F)c2)CC(C)(C)c2c1[nH]c1ccccc21` (10 µM): 0.0521 and 100% (inactive).
Take `C[C@@H]1O[C@@H](OC[C@H]2O[C@@H](Oc3c(-c4ccc(O)c(O)c4)oc4cc(O)cc(O)c4c3=O)[C@H](O)[C@@H](O)[C@@H]2O)[C@H](O)[C@H](O)[C@H]1O` [rutin] (10 µM): the morphology score in test [1] was -0.197. Besides, in test [2], the SARS-CoV-2 infection rate was 112% (inactive).
The matching figures for `Cn1cnc2c(NCc3ccccc3)nc(NCCO)nc21` [olomoucine] (10 µM): 0.0162 and 98.5% (inactive).
Take `CON` [methoxyamine] (10 µM): in test [1], the morphology score came out at 0.192. In addition, in test [2], the SARS-CoV-2 infection rate is 99% (inactive).
The matching figures for `C=CCc1ccc(O)c(-c2cc(CC=C)ccc2O)c1` [magnolol] (10 µM): 0.249 and 108% (inactive).
Molecule `N.N.[Cl][Pt][Cl]` [cisplatin] (10 µM) returned a morphology score in test [1] of 0.0556. Further, the SARS-CoV-2 infection rate in test [2] was 111% (inactive).
In test [1], `CN(C)C(=O)Nc1cccc(-c2ccc(N(C)C)cc2)c1` [atglistatin] (10 µM) displayed a morphology score of 0.11. Also, the SARS-CoV-2 infection rate in test [2] is 98% (inactive).
On to `Oc1cc(O)cc(O)c1` [phloroglucin] (10 µM), for which, in test [1], the morphology score was -0.0825. Further, in test [2], the SARS-CoV-2 infection rate was 114% (inactive).
`CC[C@H]1OC(=O)[C@H](C)C(=O)[C@H](C)[C@@H](O[C@@H]2O[C@H](C)C[C@H](N(C)C)[C@H]2O)[C@](C)(OC)C[C@@H](C)C(=O)[C@H](C)[C@H]2N(CCCCn3cnc(-c4cccnc4)c3)C(=O)O[C@]12C` [telithromycin] (10 µM) had a morphology score in test [1] of 0.0131. Moreover, the SARS-CoV-2 infection rate in test [2] was 118% (inactive).
`CC(C)c1nc(CN(C)C(=O)N[C@H](C(=O)N[C@@H](Cc2ccccc2)C[C@H](O)[C@H](Cc2ccccc2)NC(=O)OCc2cncs2)C(C)C)cs1` [Ritonavir] (10 µM): the morphology score in test [1] stood at 0.0318. Besides, the SARS-CoV-2 infection rate in test [2] was 95% (inactive).
The matching figures for `CC[C@@H](CO)NCCN[C@@H](CC)CO` [ethambutol] (10 µM): -0.117 and 109% (inactive).
For `COc1ccc(-c2nc(C(=O)N3CCN(C)CC3)sc2-c2ccc(OC)cc2)cc1` (10 µM), in that order: 0.211 and 93.5% (inactive).
The matching figures for `CN=C(N)NCCC[C@H](N)C(=O)O` [L-monomethylarginine] (10 µM): 0.197 and 97% (inactive).
For the molecule `CCCCCCCCCCCCOS(=O)(=O)O` [dodecyl-sulfate] (10 µM), the morphology score in test [1] came to 0.0848. For the same molecule, in test [2], the SARS-CoV-2 infection rate was 103% (inactive).
The matching figures for `CN(C)[C@@H]1C(O)=C(C(N)=O)C(=O)[C@@]2(O)C(O)=C3C(=O)c4c(O)ccc(Cl)c4[C@@H](O)[C@H]3C[C@@H]12` [demeclocycline] (10 µM): 0.0306 and 96% (inactive).
The molecule `CC1COc2c(N3CCN(C)CC3)c(F)cc3c(=O)c(C(=O)O)cn1c23` (stereo not drawn) [ofloxacin] (10 µM) came in with a morphology score in test [1] of 0.0901. Also, the SARS-CoV-2 infection rate in test [2] is 104% (inactive).
`CCOC(=O)c1ncn2c1[C@@H]1CCCN1C(=O)c1cc(OC)ccc1-2` (10 µM) had a morphology score in test [1] of 0.286. The SARS-CoV-2 infection rate in test [2] is 95% (inactive).
Regarding `CC(C)CCC[C@@H](C)[C@H]1CC[C@H]2[C@@H]3CC=C4C[C@@H](O)CC[C@]4(C)[C@H]3CC[C@]12C` [cholesterol] (10 µM), the morphology score in test [1] was 0.178. The SARS-CoV-2 infection rate in test [2] was 98% (inactive).
The matching figures for `CN(C)CCn1cc(S(=O)(=O)c2cccc(F)c2)c2cccnc21` (10 µM): -0.0241 and 109% (inactive).
For `O=C1c2c(O)cc(O)cc2O[C@H](c2ccc(O)c(O)c2)[C@H]1O` [taxifolin] (10 µM), in that order: 0.187 and 99.5% (inactive).
In the case of `O=C(O)c1cc2ccccc2s1` (10 µM), the morphology score in test [1] is 0.0676. For the same molecule, the SARS-CoV-2 infection rate in test [2] was 88% (inactive).
The matching figures for `CC(C)CNc1nc(-c2cccc3ncccc23)cn2c(-c3ccc(C(=O)NC4CC4)cc3)cnc12` (10 µM): -0.233 and 99.5% (inactive).
Consider `CCCCOCCOc1nc(-c2ccc(C(=O)O)c(F)c2)sc1C` (10 µM), for which the morphology score in test [1] was -0.127. Moreover, in test [2], the SARS-CoV-2 infection rate was 108% (inactive).
`CCn1c2ccccc2c2cc(Nc3ccnc(NCCCN4CCOCC4)n3)ccc21` (0.833333 µM) yielded a morphology score in test [1] of 0.235. For the same molecule, the SARS-CoV-2 infection rate in test [2] was 93% (inactive).
`Nc1ccc2cc3ccc(N)cc3nc2c1` [proflavine-hemisulfate] (0.833333 µM) came in with a morphology score in test [1] of 0.26. Further, the SARS-CoV-2 infection rate in test [2] is 80.5% (inactive).
In turn, `C=CCNC(=O)c1cc([N+](=O)[O-])cc2c(=O)[nH]c(Nc3ccc(Cl)c(Cl)c3)nc12` (10 µM) displayed a morphology score in test [1] of -0.137. In addition, in test [2], the SARS-CoV-2 infection rate was 108% (inactive).
Consider `COc1cc(NC(C)CCCN)c2ncccc2c1` (stereo not drawn) [primaquine] (10 µM), for which the morphology score in test [1] was found to be 0.491. Moreover, the SARS-CoV-2 infection rate in test [2] was 76.5% (inactive).
The matching figures for `CCN(CC)CCNC(=O)c1c(C)[nH]c(/C=C2\C(=O)Nc3ccc(F)cc32)c1C` [sunitinib] (0.833333 µM): 0.396 and 99% (inactive).
For `CCC(NC(C)C)C(O)c1ccc(O)c(O)c1` (stereo not drawn) [isoetharine] (10 µM), in that order: 0.128 and 93% (inactive).
For `CCN(CC)CCOc1ccccc1C(=O)CCc1ccccc1` [etafenone] (10 µM), in that order: 0.151 and 97.5% (inactive).
`Cc1c[nH]c(=O)n(CCCN2CCN(c3ccccc3OCC(F)(F)F)CC2)c1=O` (10 µM) came in with a morphology score in test [1] of 0.0456. The SARS-CoV-2 infection rate in test [2] was 111% (inactive).

Source of the values: the supplement of paper PMC13380429.
